This assay in a line: ADP-Glo luciferase signal interference – biochemical, luminescence, cherry-picked samples, set 2, artefact control for CDK5 inhibitor project, dose response (AID 504546). A general note: In ADP-Glo the light output rises with the ADP produced.

From PubChem BioAssay AID504546 (Broad Institute, 2011) come the findings set out here.

Records with an inconclusive call do not appear. The source made the active and inactive calls.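 The calls were made as follows: active = every repeat run fits a falling-signal curve with half-maximal potency within ten times top tested dose; inconclusive = runs disagree, or flat moderate drop, or poor fit; inactive = every run inactive, including signal moving upward.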

As to `OCCCNc1nccc(-c2cc(Nc3cccc(Cl)c3)ncn2)n1`, the molecule was called inactive.
Take `O=C1NCCCc2c1oc1ccc(O)cc21`: the call was inactive.
Take `CC(C)=CCNc1ncnc2c1c(C#N)cn2C1OC(CO)C(O)C1O` (centres undefined): the molecule was classed as inactive.
For `Oc1ccc(C=NNc2ccccn2)c(O)c1`, the outcome was inactive.
As to `O=[N+]([O-])c1ccc2c(c1)/C(=N\O)c1ccccc1-2`, the outcome was inactive.
For the molecule `Clc1cccc(Cl)c1/C=N/Nc1c(Cl)cncc1Cl`, the outcome was inactive.
With `O=C(O)c1ccc(/C=N/Nc2ccc(C(F)(F)F)cn2)cc1`, the outcome was inactive.
`C=CCNC(=O)c1n[nH]c2c1CC(C(C)(C)CC)CC2` (centres undefined): the call was inactive.
As to `Cc1ccc(Nc2nc(NCCO)nc3c2cnn3C)cc1Cl`, the molecule was called inactive.
`COc1cc(/C=N/Nc2ccc(C(F)(F)F)cn2)ccc1O`: the molecule was classed as inactive.
Consider `Cc1nc(Nc2ccccc2)sc1C(=O)c1ccc(F)cc1`, for which the call was inactive.
Turning to `Nc1ncnc2c1ncn2C1OC(CO)C(O)C1O` (centres undefined), the molecule was called inactive.
Regarding `COc1ccc(Nc2nc(N)c(C(=O)c3ccc(F)cc3)s2)cc1`, the call was inactive.
Regarding `COc1ccc(Nc2nc(N)c([N+](=O)[O-])c(N3CCCC3)n2)cc1`, the outcome was inactive.
Under `CCN1C(=O)/C(=C2/Sc3ccc(OC)cc3N2C)SC1=Nc1cccc(O)c1` stands “inactive”; under `CC(C)C[C@H](CO)Nc1nc(N(C)c2cccc(Cl)c2)c2ncn(C(C)C)c2n1`, “inactive”.
`Cc1ncc(CO)c(/C=N/Nc2ccc(C(F)(F)F)cn2)c1O`: the molecule was classed as inactive.
The result for `CC(C)n1cnc2c(Nc3cccc(F)c3)nc(NCCO)nc21` reads “inactive”.
For the molecule `Oc1cccc(C=NNc2ccccn2)c1`, the molecule was classed as inactive.
Under `Oc1[nH]c2ccccc2c1C1=NCCCCC1` stands “inactive”; under `O=C(O)CCC(=O)NCCn1c(-c2ccccc2)csc1=Nc1ccccc1`, “inactive”.
Under `Oc1ccc(/C=N/Nc2cccc(Cl)n2)c(O)c1` stands “inactive”; under `Cc1nn(-c2ncccn2)c2c1C(=O)CC(C)(C)C2Br` (centres undefined), “inactive”; under `COc1cc2c(ccc3cc(OC)c(OC)c(O)c32)cc1O`, “inactive”.
Under `Cc1ccc2nc(Cl)c(C#N)cc2c1` stands “inactive”; under `Fc1ccccc1/C=N/Nc1ncnc2nc[nH]c12`, “inactive”.
Regarding `CC(C)n1cnc2c(Nc3ccc(C(=O)O)cc3)nc(Cl)nc21`, the call was inactive.
Turning to `NC(=S)N/N=C/c1c(O)c(Br)cc2oc3c(c12)CCCC3`, the outcome was inactive.
The result for `CC1(C)Cc2c(ccc3ccccc23)C(=O)N1` reads “inactive”.
The result for `O=C(c1ccc2c(c1)OCCO2)N1CCN(c2ccccn2)CC1` reads “inactive”; that for `Cc1nn(-c2nccs2)c2c1C(=O)CC(C)(C)C2Br` (centres undefined), “inactive”.
The result for `COc1ccc(C(=O)N2CCN(c3ccccn3)CC2)cc1` reads “inactive”.
Turning to `Clc1ccc(N/N=C/c2ccncc2)cc1Cl`, the call was inactive.
For `Nc1nc(Nc2cccc(F)c2)nc(NCCO)c1[N+](=O)[O-]`, the outcome was inactive.
On to `CC(C)[C@H](CO)N(Cc1cccc(F)c1)c1nc(Nc2cccc(Cl)c2)c2ncn(C(C)C)c2n1`, for which the call was inactive.
On to `COc1cc(OC)cc(C(=O)NNC(=O)c2ccccn2)c1`, for which the outcome was inactive.
Under `Nc1ccc(-c2cnc(N)c(C(=O)c3cccnc3)n2)cn1` stands “inactive”; under `O=C(Cc1ccc(O)cc1)NCCNC(=S)NCc1ccccc1`, “inactive”; under `CC(C)n1cnc2c(Nc3cccc(Cl)c3)nc(N(CCO)CCCO)nc21`, “inactive”.
With `CN(C)N1C(N)=C(C#N)C(c2cccs2)C2=C1CCCC2=O` (centres undefined), the result was inactive.
The result for `Clc1cnc(N/N=C/c2ccncc2)c(Cl)c1` reads “inactive”; that for `COc1ccc2nc(C(F)(F)C(F)(F)F)c(C#N)c(N)c2c1`, “inactive”.
In the case of `Cc1nn(-c2nc3ccccc3[nH]2)c(=O)c2ccccc12`, the outcome was inactive.
Take `COc1cc(/C=N/Nc2ccc(C(F)(F)F)cn2)cc(OC)c1O`: the call was inactive.
The result for `CCCc1cc(-c2[nH]ncc2-c2ccc(C(=O)OCC)o2)c(O)cc1O` reads “inactive”.
The result for `CCc1cc(C(=O)c2ccc(OC)cc2)c(N)s1` reads “inactive”; that for `COc1ccc2nc3c(cc2c1)c(NC(=O)C1CCCO1)nn3CC(C)C` (centres undefined), “inactive”; that for `COc1ccc(C(=O)c2sc(Nc3ccccc3F)nc2N)cc1`, “inactive”.
Under `O=C(O)c1ccc(/C=N\Nc2ccccn2)cc1` stands “inactive”; under `CC(C)C[C@H](CO)Nc1nc(Nc2cccc(Cl)c2)c2ncn(C(C)C)c2n1`, “inactive”.
For the molecule `CC(C)n1cnc2c(Nc3ccc(F)c(Cl)c3)nc(NCCO)nc21`, the molecule was called inactive.
In the case of `C=CC(=O)Nc1ccc(Nc2ccnc(Nc3ccc(N4CCN(C)CC4)cc3)n2)cc1`, the outcome was inactive.
The result for `O=C(NNC(=O)c1ccccn1)c1ccc(OC(F)F)cc1` reads “inactive”; that for `CC(C)[C@H](CO)Nc1nc(NCc2ccc(S(N)(=O)=O)cc2)c2ncn(C(C)C)c2n1`, “inactive”.
